Screening results from PubChem.
The list is not random: actives were taken first. Their share in the collection is about 19%.
DT40 TDP1 no CPT: qHTS for Inhibitors of human tyrosyl-DNA phosphodiesterase 1 (TDP1): qHTS in cells in absence of CPT. DT40 Tdp1-/- hTDP1 cells, no CPT, ATP luminescence, 48 h. Potency, µM (titrated, usually from 46.2 µM), for inactives: top-dose activity change, negative = growth inhibition, usual class: inhibitors. actives 15% (n = 420,000). AID 686978, 2013; also: potency is read from the fitted curve at half-maximal effect; % is scaled to controls: 0 for no effect and ±100 for the full control effect; nearly all actives have a fitted effect of over 55% in size
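Chicken DT40 Tdp1-/- cells stably complemented with human TDP1 were seeded at 400 cells/well with DMSO in place of 20 nM camptothecin. After compound pinning, cells grew at least 48 hr at 37 °C; viability read by CellTiter-Glo luminescence.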
TGFb inhibitor: qHTS for Inhibitors of TGF-b; HepG2 CAGA-GFP TGF-b/SMAD3 reporter, GFP fluorescence, 18 h; TGF-beta stimulated, 500 pg/mL final; Potency, µM (top dose mostly 46.1 µM), for inactives: top-dose activity, negative = inhibition, actives largely listed as inhibitors; actives 1.2% (n = 410,000); AID 588855, 2011; also: potency is read from the fitted curve at half-maximal effect; % is scaled to controls: 0 for no effect and ±100 for the full control effect; nearly all actives have a fitted effect of over 65% in size
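Using HEPG2 CAGA-GFP reporter cells at 1000 cells/well, we pinned test compounds, stimulated with recombinant TGF-beta (500 pg/mL final) and measured total well GFP after 18 h.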
HepG2 tox: qHTS for Inhibitors of TGF-b: Cytotox Counterscreen; HepG2 CAGA-GFP viability, ATP luminescence, 18 h; Potency, µM (series often up to 46.1 µM), for the others: top-dose activity change, negative = cytotoxicity, most hits filed as cytotoxic; actives 0.76% (n = 410,000); AID 588856, 2011; also: potency is read from the fitted curve at half-maximal effect
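HepG2 CAGA-GFP cells (1000/well, DMEM with 1% FBS) received compound, then TGF-beta at 500 pg/mL final, and were incubated 18 hours at 37 degrees C. Viability was read by CellTiter-Glo luminescence. Media-only wells were set as complete cell-killing and DMSO as no toxicity.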
DT40 TDP1 CPT: qHTS for Inhibitors of human tyrosyl-DNA phosphodiesterase 1 (TDP1): qHTS in cells in presence of CPT. actives 12% (n = 420,000). Potency, µM (highest dose often 46.2 µM), inactives show at the top dose activity change, negative = growth inhibition, most hits filed as inhibitors. chicken DT40 Tdp1-/-;hTDP1 cells + 20 nM CPT, ATP luminescence, 48 h; also: potency is read from the fitted curve at half-maximal effect; % is scaled to controls: 0 for no effect and ±100 for the full control effect; nearly all actives have a fitted effect of over 55% in size
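Chicken DT40 Tdp1-/- cells complemented with human TDP1, 400 cells/well, exposed to compounds plus 20 nM camptothecin for at least 48 h at 37 C; viability read as ATP content by CellTiter-Glo luminescence.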
IL-1B inflam inh: qHTS for Inhibitors of Inflammasome Signaling: IL-1-beta AlphaLISA Primary Screen; THP-1 LPS/ATP IL-1B secretion, AlphaLISA, 16 h; hits give low values; activity change, % at 57.5 µM; actives 4.7% (n = 360,000); in the data active = activity change below about -50%; inconclusive = mostly about -30% to -49%; also: % is scaled to controls: 0 for no effect and ±100 for the full control effect
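Secreted IL-1B measured by AlphaLISA bead assay after 16 h compound exposure of THP-1 cells; compounds (final up to 57.5 uM) added 1 h before LPS (250 ng/mL) and ATP (1.25 mM) stimulation; lower signal means less secretion.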
S-ASM inh: Inhibitors of Secretory Acid Sphingomyelinase (S-ASM): qHTS | AID 504937, 2011 | actives 0.006% (n = 340,000) | Potency, µM (highest dose often 57.5 µM), for the others: top-dose activity change, negative = inhibition, most hits filed as inhibitors | Sphingomyelin phosphodiesterase (Homo sapiens), P17405 | placental ASM, HMU-PC fluorogenic substrate, 60 min; also: potency is read from the fitted curve at half-maximal effect
Target sequence (P17405 47-631 limits assumed): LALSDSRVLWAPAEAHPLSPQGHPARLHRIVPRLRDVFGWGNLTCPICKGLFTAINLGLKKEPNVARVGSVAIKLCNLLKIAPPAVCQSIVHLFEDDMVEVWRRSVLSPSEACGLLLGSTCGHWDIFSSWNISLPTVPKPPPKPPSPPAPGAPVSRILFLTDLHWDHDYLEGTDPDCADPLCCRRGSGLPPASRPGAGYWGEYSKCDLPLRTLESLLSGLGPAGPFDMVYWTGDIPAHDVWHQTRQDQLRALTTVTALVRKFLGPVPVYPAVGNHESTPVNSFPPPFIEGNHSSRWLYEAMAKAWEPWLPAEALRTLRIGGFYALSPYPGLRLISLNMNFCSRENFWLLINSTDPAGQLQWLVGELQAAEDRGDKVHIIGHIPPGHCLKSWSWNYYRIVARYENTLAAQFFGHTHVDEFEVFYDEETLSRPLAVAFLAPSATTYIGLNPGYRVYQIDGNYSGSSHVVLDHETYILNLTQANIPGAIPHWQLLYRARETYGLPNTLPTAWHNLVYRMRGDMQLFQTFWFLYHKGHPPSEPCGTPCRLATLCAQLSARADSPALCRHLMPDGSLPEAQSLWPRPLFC
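HMU-PC0 cleavage (9 uM final) by human placental ASM, 60 min at 37 °C following 10 min compound exposure at RT; stopped at pH 10, fluorescence Ex 386/Em 447 nm.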
An asterisk follows results filed as active; ? = inconclusive; · = not tested or not shown; [ ] = another dose, or the depositor's remark. Unless noted, calls follow the shape of the dose curve; as a rule, active = well fitted curve in the direction sought with a large enough effect; inconclusive = small, poorly fitted or top-dose-only effect, or another doubt; inactive = no such curve, though single readings can be large; an effect the other way counts as inactive or inconclusive.

SMILES | DT40 TDP1 no CPT | TGFb inhibitor | HepG2 tox | DT40 TDP1 CPT | IL-1B inflam inh | S-ASM inh
CC1CC[C@@]2(OC1)O[C@@H]1[C@@H](O)[C@H]3C4CC[C@H]5C[C@@H](O[C@@H]6O[C@H](CO)[C@H](O[C@@H]7O[C@H](CO)[C@@H](O)[C@H](O[C@@H]8OC[C@@H](O)[C@H](O)[C@H]8O)[C@H]7O[C@@H]7O[C@H](CO)[C@@H](O)[C@H](O[C@@H]8O[C@H](CO)[C@@H](O)[C@H](O)[C@H]8O)[C@H]7O)[C@H](O)[C@H]6O)[C@H](O)C[C@]5(C)C4CC[C@]3(C)[C@H]1[C@@H]2C (stereo partly specified) | 6.7µM* | · | · | 5.3µM* | · | ·
O=C1NCN(c2ccccc2)C12CCN(C(c1ccccc1OC(F)(F)F)c1nnnn1-c1ccc3c(c1)OCCO3)CC2 (stereo unspecified) | ? | ? | 5% | ? | ? | ·
O=C(CCl)Nc1nccs1 | 5.8µM* | 11µM* | 11µM* | 2.6µM* | -62* | -3%
CC=C(CC)C1(CC)C(=O)NC(=S)NC1=O | 4% | 3% | 11% | 7% | 12 | -2%
O=C1/C(=C\c2ccc([N+](=O)[O-])cc2)N2CCC1CC2 | ? | 2% | -15% | -14% | -64* | -5%
CC1CN1P1(=O)OCC(C)([N+](=O)[O-])CO1 (stereo unspecified) | ? | -15% | -14% | ? | 20 | 1%
CC(C)c1ccc2[nH]c(O)c(N=NC(=O)c3cccc(S(=O)(=O)Nc4ccc(Cl)cc4)c3)c2c1 | 10µM* | -27% | 6% | 12µM* | -25 | -4%
CCc1nn(CC(=O)N2CCC3(CC2)OCCO3)c(=O)c2cccn12 | -12% | -2% | -4% | 11% | 21 | 3%
CCN(CC)CCNC(=O)c1c(O)c2ccccc2n(Cc2ccccc2)c1=O | 16µM* | -17% | -20% | 18µM* | -6 | -1%
C#CCN1C(=O)S/C(=C\c2ccc(N3CCOCC3)cc2C)C1=O | 7.3µM* | ? | -2% | ? | 0 | -3%
CN(C)C=C1C(=O)N(C2CCCCC2)C(=O)N(C2CCCCC2)C1=O | ? | 32% | 1% | 16µM* | -7 | 3%
O=C1N=C2SCCN2C(=O)C1Cc1ccc(Cl)cc1 (stereo unspecified) | -18% | · | · | ? | · | ·
O=S(=O)(O)C(F)(F)C(F)(F)C(F)(F)C(F)(F)C(F)(F)C(F)(F)C(F)(F)C(F)(F)F | ? | · | · | -21%[92.5 µM] | · | ·
Cc1noc(NS(=O)(=O)c2ccc(NC(=O)CCn3c(=O)oc4ccccc43)cc2)c1C | -7% | -7% | 1% | -8% | 1 | -1%
O=C(Nc1cccc(Br)c1)c1c(O)c2c(n(Cc3ccccc3)c1=O)CCCC2 | -5% | 9% | -13% | 4% | 12 | -2%
CCCCc1nc2ccccc2c(=O)n1-c1cccc(OC)c1 | 18µM* | -23% | -17% | 16µM* | · | ·
CC(C)n1c(O)c(C2c3cc(Cl)ccc3Oc3[nH]c(=O)n(C(C)C)c(=O)c32)c(=O)[nH]c1=O (stereo unspecified) | 2.9µM* | 6.3µM* | 14µM* | 2.9µM* | -99* | 4%
C=CCN1CC[C@]23CCCC[C@H]2[C@H]1Cc1ccc(O)cc13 | ? | · | · | 2% | · | ·
COP(=O)(OC)c1nc(-c2ccccc2)oc1NCc1ccccc1 | ? | -12% | -21% | -12% | -6 | -3%
CN(C[C@H](Cc1ccccc1)N(C[C@H](Cc1ccccc1)N(CC1(c2ccccc2)CC1)N=O)N=O)N=O | 18µM* | -18% | -18% | ? | 0 | -4%
C[C@H]1CNC(=O)c2c(C(=O)N3CCN(C(=O)OC(C)(C)C)CC3)ncn21 | ? | 1% | -8% | 26µM* | -27 | ·
CCCc1nc2ccccc2c(=O)n1-c1ccc(OC)cc1 | 23µM* | -8% | 1% | ? | 11 | 0%
CCN1C(=O)/C(=C/c2ccc(N(CC)CC)cc2OC)C(=O)NC1=S | -17% | 20% | 3% | ? | -55* | 6%
CCCCn1c(O)c(/C=C2\C=Nc3ccccc32)c(=O)[nH]c1=O | -1% | -5% | -23% | 0% | 6 | -12%
O=P1(Oc2ccccc2)CC=CC(COCc2ccccc2)O1 (stereo unspecified) | · | -20% | 7% | · | · | ·
SMILES | DT40 TDP1 no CPT | TGFb inhibitor | HepG2 tox | DT40 TDP1 CPT | IL-1B inflam inh | S-ASM inh
CCC(C)NS(=O)(=O)c1ccc(OCC(=O)N2CCN(CC)CC2)cc1 (stereo unspecified) | 0% | -2% | -12% | 0% | 0 | 1%
Cc1cccc(C)c1-n1nnnc1C(CCc1ccccc1)N1CCC(n2c(=O)[nH]c3ccccc32)CC1 (stereo unspecified) | 5.8µM* | ? | 5% | 5.8µM* | 3 | ·
O=P(OC1CCCCC1)(OC1CCCCC1)C(O)c1ccc(Cl)cc1Cl (stereo unspecified) | 21µM* | 7% | -22% | 16µM* | ? | -4%
Cc1ccnc(NS(=O)(=O)c2cc([N+](=O)[O-])ccc2C)c1 | -17% | ? | 7% | 20% | 26 | 0%
CCCCC(CC)COCCCN=Cc1c(O)[nH]c(=S)[nH]c1=O (stereo unspecified) | ? | -18% | -28% | ? | -4 | -11%
COc1ccc(NC(=O)Cn2c(=O)oc3cc(S(=O)(=O)N4CCC(C)CC4)ccc32)c(OC)c1 | 8.2µM* | 13µM* | -30% | 21µM* | · | ·
CCn1c(P(C)(=O)O)nc2ccccc21 | -20% | -6% | 1% | -7% | 11 | 7%
C=CC[C@]1(O)CC[C@H]2[C@@H]3CCC4=CCCC[C@@H]4[C@H]3CC[C@@]21C | 0% | · | · | -29% | · | ·
CSc1cccc(CNC(=O)C2CCC(=O)N(Cc3cccc(C(F)(F)F)c3)C2)c1 (stereo unspecified) | -6% | ? | -10% | ? | -11 | 14%
CCOc1ccc(NC(=O)CCNC(=O)N2C[C@H]3C[C@@H](C2)c2cccc(=O)n2C3)cc1 | 3% | 4% | -1% | 5% | 5 | -1%
C[C@@H]1CN([C@@H](C)CO)C(=O)c2cccc(NC(=O)c3ccncc3)c2O[C@@H]1CN(C)Cc1ccc(-c2ccccc2)cc1 | ? | ? | -23% | ? | ? | -5%
N#Cc1nn(-c2c(Cl)cc(C(F)(F)F)cc2Cl)c(N)c1S(=O)C(F)(F)F (stereo unspecified) | 8.6µM* | · | · | 9.6µM* | · | ·
OC(CN1CC=C(c2ccccc2)CC1)c1ccccc1 (stereo unspecified) | ? | -1% | -3% | -9% | -6 | 9%
CCOc1ccc2nc(NC(=O)c3cccn(Cc4ccccc4Cl)c3=O)sc2c1 | 15% | 3% | 4% | -3% | · | ·
COc1ccc(OC(=O)Nc2ccc([N+](=O)[O-])cc2OC)cc1 | ? | -22% | -17% | -29% | -4 | -7%
